Assay [1] is described as follows: TOX21_p53_BLA_p2_viability: Viability Assessment in the Tox21 HCT-116 p53 Agonism Beta-lactamase Assay, Phase 2 (AID 2283591).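 Further: compound exposure lasted 16 h at 37 °C; actives lower the ATP signal meaning cytotoxicity.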 The method in brief:
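HCT116 p53-bla cells, 4000/well, dosed after 5 h plating (217-fold dilution of DMSO stocks) and incubated 16 h at 37C. Viability taken as cellular ATP by CellTiter-Glo luminescence after 30 min RT; signal loss marks cytotoxicity.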

Assay [2] has as its target Cellular tumor antigen p53 (Homo sapiens) (UniProt P04637). Put plainly: TOX21_p53_BLA_p4_ratio: Tox21 HCT-116 p53 Agonism Beta-lactamase Assay, Ratio, Phase 4 (AID 2283601). The method in brief:
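HCT-116 p53 beta-lactamase reporter cells (4000/well) preincubated 5 h, then compound (217-fold dilution of DMSO stock) for 16 h at 37C. CCF4-AM substrate added 2 h at room temperature; 460/530 nm emission ratio fitted upward versus DMSO.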

A short description of assay [3]: TOX21_p53_BLA_p5_viability: Viability Assessment in the Tox21 HCT-116 p53 Agonism Beta-lactamase Assay, Phase 5 (AID 2283600). The method, boiled down:
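Viability came from CellTiter-Glo ATP luminescence, read after 30 min at room temperature. Before this, HCT-116 p53-bla cells (4000/well) had 16 hours of compound exposure at 37C, with DMSO stocks diluted 217-fold on transfer.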

For assay [4], the target named is Cellular tumor antigen p53 (Homo sapiens) (UniProt P04637). Put plainly: TOX21_p53_BLA_p5_ratio: Tox21 HCT-116 p53 Agonism Beta-lactamase Assay, Ratio, Phase 5 (AID 2283599). The method, boiled down: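 HCT-116 p53-bla cells (4000/well) plated 5 h, dosed with compound (217-fold DMSO dilution) for 16 h at 37 C; CCF4-AM substrate 2 h at room temperature. Activity is the 460/530 nm emission ratio (405 nm excitation), fitted in gain-of-signal direction versus DMSO.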
Cellular tumor antigen p53 (Homo sapiens), sequence (P04637 whole entry, looked up): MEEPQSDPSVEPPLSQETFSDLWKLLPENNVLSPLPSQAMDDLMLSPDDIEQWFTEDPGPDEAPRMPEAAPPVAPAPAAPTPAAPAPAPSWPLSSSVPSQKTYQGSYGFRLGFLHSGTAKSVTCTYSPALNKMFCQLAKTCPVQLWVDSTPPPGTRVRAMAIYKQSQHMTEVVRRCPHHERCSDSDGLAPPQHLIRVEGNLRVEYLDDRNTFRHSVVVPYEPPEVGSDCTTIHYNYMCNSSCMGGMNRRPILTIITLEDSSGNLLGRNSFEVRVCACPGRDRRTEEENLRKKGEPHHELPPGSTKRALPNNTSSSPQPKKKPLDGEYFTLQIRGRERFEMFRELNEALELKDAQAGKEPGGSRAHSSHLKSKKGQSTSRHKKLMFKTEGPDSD

Assay [5] has the same target. Put plainly: TOX21_p53_BLA_p2_ratio: Tox21 HCT-116 p53 Agonism Beta-lactamase Assay, Ratio, Phase 2 (AID 2283592). The method, boiled down: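 Read-out is the blue/green (460/530 nm, 405 nm excitation) ratio after 2 h CCF4-AM loading, fitted as gain versus DMSO. Compounds, pinned at 217-fold dilution from DMSO stocks, stayed 16 h on HCT-116 beta-lactamase reporter cells seeded 5 h earlier.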

Assay [6] in a line: TOX21_p53_BLA_p3_viability: Viability Assessment in the Tox21 HCT-116 p53 Agonism Beta-lactamase Assay, Phase 3 (AID 2283593).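 Further: cells exposed to compound for 16 h before reading.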 The method, boiled down: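 HCT116 cells, 4000/well, dosed 5 h after plating by pin transfer (217-fold dilution from DMSO stock) and incubated 16 h at 37C, 5% CO2. Viability read as ATP luminescence with CellTiter-Glo after 30 min at room temperature.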

Assay [7] has as its target Cellular tumor antigen p53 (Homo sapiens) (UniProt P04637). Put plainly: TOX21_p53_BLA_p3_ratio: Tox21 HCT-116 p53 Agonism Beta-lactamase Assay, Ratio, Phase 3 (AID 2283596). The method in brief: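 Cells were seeded at 4000/well, rested 5 h at 37C, then dosed with DMSO compound solutions (217-fold dilution) for 16 h. CCF4-AM substrate was loaded for 2 h at room temperature, and the 460/530 nm emission ratio was fitted for gain of signal versus DMSO.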

Assay [8] is described as follows: TOX21_p53_BLA_p4_viability: Viability Assessment in the Tox21 HCT-116 p53 Agonism Beta-lactamase Assay, Phase 4 (AID 2283597).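 Further: hits lower the luminescence signal meaning cytotoxicity.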 The method, boiled down:
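Cytotoxicity as reduced cellular ATP (CellTiter-Glo luminescence, 30 min room temperature), measured in the same wells following the CCF4 FRET p53 reading. Human HCT-116 cells received compounds in DMSO (217-fold dilution) for 16 h.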

In PubChem BioAssay (EPA / NIEHS) one finds outcome and AC50 data, which are given here for 37 compounds.

Inconclusive results are not listed. Activity calls are given as the source filed them. How the source made its calls: active means hit-call score of the fitted dose curve at least 0.9, where 1 is the maximum; inconclusive means response in the unintended direction; inactive means score below 0.9.

As for `CC(O)Cn1cnc2c1c(=O)n(C)c(=O)n2C` (configuration not stated), the result in assay [1] and in assay [2] was inactive.
`CC[N+](C)(CC)CCOC(=O)C(O)(c1ccccc1)C1CCCCC1` (configuration not stated): the result in assay [1] and in assay [3] was inactive.
As to `CC(C)CC(O)CC(C)C`, the result in assay [1] and in assay [3] was inactive.
Regarding `CCCCCCCCCC#N`, the call in assay [1], in assay [4] and in assay [2] was inactive.
Regarding `Clc1ccnc(Cl)n1`, the result in assay [5] and in assay [6] was inactive.
With `COC(=O)CCCCC(=O)O`, the result in assay [5], in assay [6] and in assay [7] was inactive.
For the compound `CC(C)CNCC(C)C`, the compound was called inactive in assay [1], in assay [4], in assay [3] and in assay [2].
For `Oc1ccc(-c2ccc(O)cc2)cc1`, the compound was called inactive in assay [1], in assay [4] and in assay [3]. Moreover, the AC50 (commonly the concentration at which the activity in the assay is half-maximal) in assay [2] is 46.8 µM (active).
Regarding `CC(C)(C)C1(O)CCN2CC3c4ccccc4CCc4cccc(c43)C2C1` (configuration not stated), the outcome in assay [5] was inactive.
`CCC(O)C(C)(C)C` (configuration not stated): the outcome in assay [1], in assay [4], in assay [3] and in assay [2] was inactive.
Regarding `CCCCCCCC/C=C\CCCCCCCCCCCC(=O)O`, the compound was called inactive in assay [1], in assay [4] and in assay [2].
On to `C=C(C)C(=O)OC(C)C`, for which the result in assay [5] and in assay [6] was inactive.
With `CCOC(=O)CC(C)=O`, the compound was called inactive in assay [1] and in assay [3].
As to `O=C1NCCN1`, the result in assay [5], in assay [6], in assay [7] and in assay [8] was inactive.
With `CCOC(=O)CC#N`, the outcome in assay [5], in assay [6], in assay [7], in assay [8], in assay [4] and in assay [3] was inactive. Further, the result in assay [2] was inactive.
`CN1CCN(c2cc3c(nn2)Oc2ccccc2N3C)CC1`: the result in assay [5], in assay [6], in assay [7], in assay [8], in assay [4] and in assay [3] was inactive. In assay [2], the outcome was inactive.
As for `O=C(c1ccccc1)c1cccc(O)c1`, the outcome in assay [5], in assay [6], in assay [7], in assay [8], in assay [4] and in assay [3] was inactive.
Consider `CO[C@@H]1[C@@H](O[C@@H]2O[C@H](C)[C@@H](O[C@H]3C[C@](C)(O)[C@@H](O)[C@H](C)O3)[C@H](N(C)C)[C@H]2O)[C@H](CC=O)C[C@@H](C)[C@H](O[C@H]2CC[C@H](N(C)C)[C@@H](C)O2)/C=C\C=C\C[C@@H](C)OC(=O)C[C@H]1O`, for which the outcome in assay [5], in assay [6], in assay [7], in assay [8] and in assay [4] was inactive.
For `CCN1CC(CCN2CCOCC2)C(c2ccccc2)(c2ccccc2)C1=O` (configuration not stated), the outcome in assay [5], in assay [6], in assay [7], in assay [8] and in assay [4] was inactive.
In the case of `Cc1c(N)cccc1Cl`, the result in assay [5], in assay [6], in assay [7], in assay [8], in assay [4] and in assay [3] was inactive.
`CCC[C@@H]1C[C@@H](C(=O)N[C@@H]([C@H]2O[C@H](SC)[C@H](OP(=O)(O)O)[C@@H](O)[C@H]2O)[C@H](C)Cl)N(C)C1`: the outcome in assay [5], in assay [6], in assay [7], in assay [8], in assay [4] and in assay [3] was inactive. In assay [2], the outcome was inactive.
Take `CCCCN1CCCC[C@H]1C(=O)Nc1c(C)cccc1C`: the result in assay [5], in assay [6], in assay [7], in assay [8], in assay [4] and in assay [3] was inactive.
With `NCCc1ccc(O)c(O)c1`, the result in assay [5], in assay [6], in assay [7], in assay [8], in assay [4] and in assay [3] was inactive.
For the compound `[O-][n+]1cccc(CO)c1`, the outcome in assay [5], in assay [6], in assay [7], in assay [8] and in assay [4] was inactive.
Consider `CCCN1CCCC[C@H]1C(=O)Nc1c(C)cccc1C`, for which the outcome in assay [5], in assay [6], in assay [7], in assay [8], in assay [4] and in assay [3] was inactive. Also, the result in assay [2] was inactive.
With `CC1=NS(=O)(=O)c2cc(Cl)ccc2N1`, the outcome in assay [5], in assay [6], in assay [7], in assay [8] and in assay [4] was inactive.
As for `NCC[C@H](O)C(=O)N[C@@H]1C[C@H](N)[C@@H](O[C@H]2O[C@H](CN)[C@@H](O)[C@H](O)[C@H]2O)[C@H](O)[C@H]1O[C@H]1O[C@H](CO)[C@@H](O)[C@H](N)[C@H]1O`, the result in assay [5], in assay [6], in assay [7], in assay [8], in assay [4] and in assay [3] was inactive.
For `CC1(C)[C@@H]2CC[C@@]1(C)[C@H](OC(=O)CSC#N)C2`, the result in assay [5], in assay [6], in assay [7], in assay [8] and in assay [4] was inactive.
For `CC1(C)O[C@H]2CC(=O)OC[C@]23[C@H]2CC[C@@]4(C)[C@H](c5ccoc5)OC(=O)[C@H]5O[C@]54[C@]2(C)C(=O)C[C@@H]13`, the outcome in assay [5], in assay [6], in assay [7], in assay [8], in assay [4] and in assay [3] was inactive. Moreover, the result in assay [2] was inactive.
On to `CC(C)[C@@H](C)/C=C/[C@@H](C)[C@H]1CC[C@H]2/C(=C/C=C3\C[C@@H](O)CC[C@@H]3C)CCC[C@]12C`, for which the result in assay [5], in assay [6], in assay [7] and in assay [8] was inactive.
For `Nc1nnnn1-c1ccccc1`, the outcome in assay [5], in assay [6], in assay [7], in assay [8], in assay [4] and in assay [3] was inactive.
As for `CCCCNC1CC(C)(C)NC(C)(C)C1`, the outcome in assay [5], in assay [6], in assay [7], in assay [8] and in assay [4] was inactive.
Consider `COc1ccc2c(=O)c(C)c(-c3ccccc3)oc2c1CN(C)C`, for which the outcome in assay [5], in assay [6], in assay [7], in assay [8] and in assay [4] was inactive.
In the case of `O=C(O)CN1C(=O)c2cccc3cccc(c23)C1=O`, the result in assay [5], in assay [6], in assay [7], in assay [8] and in assay [4] was inactive.
Consider `COc1ccc2cc(CCC(C)=O)ccc2c1`, for which the outcome in assay [5], in assay [6], in assay [7], in assay [8], in assay [4] and in assay [3] was inactive.
`O=C(Cn1cnnn1)N[C@@H]1C(=O)N2C(C(=O)O)=C(CSc3nncs3)CS[C@H]12`: the result in assay [5], in assay [6], in assay [7], in assay [8], in assay [4] and in assay [3] was inactive.
Turning to `C#CCOc1ccc2c(C)cc(=O)oc2c1`, the outcome in assay [5], in assay [6], in assay [7], in assay [8], in assay [4] and in assay [3] was inactive. In addition, the result in assay [2] was inactive.
